Bioassay records deposited in PubChem BioAssay by several laboratories.
GAA850 FXN act – increases GAA850 frataxin promoter reporter activity | HEK293 lucGAA850 FXN promoter luciferase reporter, 24 h; percent of 10 µM SAHA response | activation, % at 6 µM | 360,000 compounds, 0.56% hits | AID 540364;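 active means activation above the average of all compounds screened plus 3 SD, cutoff fixed separately per campaign, cut at about 7.5% in these data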
HSF1 inhib – HSF1 inhibition; 300,000 compounds, 0.77% hits; NIH3T3-HGL HSE-luciferase, MG132-induced, luminescence 8 h; stronger effect = lower value; AID 2098; activity change, negative = inhibition, % at 7.5 µM (by protocol);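 active means more than half of replicate wells show activity change below -50%, luminescence cut by over half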;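 further: luciferase reports HSF-1 transcriptional activity via heat shock element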
AHR act – activates the human aryl hydrocarbon receptor; AHR-responsive luciferase reporter cells, luminescence; activation, % at 5 µM; 320,000 compounds, 2.5% hits; P35869; in the data active means activation above about 47%
Target sequence (P35869 whole entry, looked up): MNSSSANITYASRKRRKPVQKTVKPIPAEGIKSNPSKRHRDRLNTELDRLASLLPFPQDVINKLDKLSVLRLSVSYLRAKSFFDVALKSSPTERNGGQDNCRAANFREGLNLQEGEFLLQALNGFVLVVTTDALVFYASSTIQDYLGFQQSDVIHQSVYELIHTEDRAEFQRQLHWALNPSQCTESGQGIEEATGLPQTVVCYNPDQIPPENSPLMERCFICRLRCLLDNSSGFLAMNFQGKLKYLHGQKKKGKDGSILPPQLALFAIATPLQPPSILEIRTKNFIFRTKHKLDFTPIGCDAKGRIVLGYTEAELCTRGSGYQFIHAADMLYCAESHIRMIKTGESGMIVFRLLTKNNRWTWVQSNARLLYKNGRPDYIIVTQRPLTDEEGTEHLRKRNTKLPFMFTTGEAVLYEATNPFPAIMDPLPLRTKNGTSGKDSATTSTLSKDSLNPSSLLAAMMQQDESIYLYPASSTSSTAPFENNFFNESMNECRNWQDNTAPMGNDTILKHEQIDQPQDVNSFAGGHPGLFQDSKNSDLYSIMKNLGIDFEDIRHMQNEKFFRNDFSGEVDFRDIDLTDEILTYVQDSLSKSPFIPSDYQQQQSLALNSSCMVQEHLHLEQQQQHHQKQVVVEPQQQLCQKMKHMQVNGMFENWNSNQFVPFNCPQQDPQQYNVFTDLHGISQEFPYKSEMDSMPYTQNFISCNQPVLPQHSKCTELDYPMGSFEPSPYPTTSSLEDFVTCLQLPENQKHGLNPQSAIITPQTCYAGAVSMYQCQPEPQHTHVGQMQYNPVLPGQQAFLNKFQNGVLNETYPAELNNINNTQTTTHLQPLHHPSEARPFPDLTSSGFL
HSF-1 act – increases HSF-1 driven luciferase reporter signal; NIH3T3-HGL HSF-1 luciferase reporter, MG132, 8 h; 100% = twice DMSO control signal; activation, % at 9 µM; 300,000 compounds, 1.7% hits;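 active means mean replicate activation of at least 50% with a set share of replicates each reaching 50%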
Of the large screens only hits and unclear results are named; the others gave an inactive call. Hits are enriched below; roughly 4.6% of the tested compounds scored in any of these assays.

Cc1cc(-c2n[nH]c(=S)n2/N=C/c2ccccc2[N+](=O)[O-])n[nH]1	AHR act 47.6
CCN1CCCC1CNC(=O)c1cc2c(-c3cccc(OC)c3)nn(C)c2s1 (configuration not stated)	none
COc1ccc(C(=O)NNC(=O)COc2ccc(Cl)cc2)c(OC)c1	AHR act 73
CCOc1cccc(/C=C/c2ccc3cccc(O)c3n2)c1OC	AHR act 76, HSF-1 act 143
COc1ccccc1NC(=O)c1ccc(NC(=O)CN2CCCCC2)cc1	none (no result: HSF1 inhib, HSF-1 act)
Cc1cccc(-n2ncc3c(N(C)Cc4ccccc4)ncnc32)c1	HSF-1 act 60.8
CCCCCCN(C(=O)CCCCCN1C(=O)NC(c2ccc(-c3ccccc3)cc2)C(C(=O)OCc2ccccc2)=C1C)C(C(=O)NCCCC)c1ccc(OCC(=O)OC)c(C(=O)OC)c1 (configuration not stated)	none (no result: GAA850 FXN act)
Cc1cc(C)nc(N2CCC(C(=O)N3CCN(c4cc(Cl)ccc4C)CC3)CC2)n1	none
Cc1ccc(C(=O)N/C(N)=N/c2nc3ccccc3o2)cc1	none
COc1ccccc1N(C)S(=O)(=O)c1ccc(C(=O)O)cc1	none
CCOC(=O)CNC(c1ccccc1)c1cc(Br)ccc1NC(=O)CCN1CCOCC1 (configuration not stated)	HSF-1 act 63
COc1ccccc1/C=C/C(=O)NC(=S)Nc1ccccn1	HSF-1 act 65
CCOc1ccccc1NC(=O)c1cc(=O)[nH]c2ccc(S(=O)(=O)N3CCOCC3)cc12	AHR act 57 (no result: HSF1 inhib, HSF-1 act)
Nc1nc(Br)c2c(F)cccc2c1-c1ccc(Cl)cc1	HSF-1 act 149
COc1ccccc1Oc1cn[nH]c1-c1ccc(OCC(=O)NN)cc1O	none
COc1cccc(CNc2ccccn2)c1O	none
COc1cccc(CNc2cnc3ccccc3c2)c1O	HSF-1 act 73
CCS(=O)(=O)N1CCN(C(=O)c2ccccc2)CC1	HSF1 inhib -86
Cc1cccc(-c2nnc(NC(=O)c3cccs3)s2)c1	HSF1 inhib -80, AHR act 48
Nc1ccc(CSc2ccc(Cl)cc2)c(Cl)c1	none (no result: HSF1 inhib, AHR act, HSF-1 act)
O=C(/C=C/c1ccco1)Nc1cccc(NC(=O)/C=C/c2ccco2)n1	HSF-1 act 81
COc1cccc(OCCCn2cc(/C=C3/C(=N)N4C=C(C)SC4=NC3=O)c3ccccc32)c1	AHR act 50.7
C=CCn1c(=N)n(CC(O)COc2ccccc2OC)c2ccccc21 (configuration not stated)	AHR act 62.4
Cc1cccc(NC(=O)CN2C(=O)C(C)Oc3ccccc32)n1 (configuration not stated)	none
Cc1cc2occ(CC(=O)NCc3cccs3)c2cc1C(C)C	HSF-1 act 62
COc1ccccc1C1CC(c2cccs2)=NN1C(=O)CCC(=O)O (configuration not stated)	none
COc1cccc(OCc2cc(/C=N/Nc3ccc(C(=O)O)cc3)ccc2OC)c1	HSF1 inhib -73.0
CCOc1cc(/C=C2\CCC/C(=C\c3cc(Cl)c(O)c(OCC)c3)C2=O)cc(Cl)c1O	HSF-1 act 316
CC1CCN(S(=O)(=O)c2ccc(C(=O)Nc3ncccc3O)cc2)CC1	none
Nc1n[nH]c(N)c1N=Nc1ccc2c(c1)OCO2	AHR act 48.1
O=C(Nc1ccc(-n2cnnn2)cc1)C1CCCN1C(=O)Nc1ccc(Br)cc1 (configuration not stated)	none
C/C(=N/NC(=O)CN1CCN(Cc2ccccc2Cl)CC1)c1ccco1	none
Cc1ccc(S(=O)(=O)NCCC(=O)N2CCN(S(=O)(=O)c3ccccc3)CC2)cc1C	HSF1 inhib -55.5
O=S(=O)(/N=C(/Nc1cccc2ccccc12)c1ccccc1)c1ccc(F)cc1	HSF-1 act 52
C=C1CCC[C@]2(C)C[C@H]3OC(=O)C(CNC(CC)CO)[C@H]3CC12 (some centres not stated)	HSF-1 act 142
Cc1c(C(=O)c2no[n+]([O-])c2C(=O)c2cnn(C)c2C)cnn1C	HSF1 inhib -94
Cc1cc(Nc2nc(Cl)c(Cl)cc2Cl)n(-c2ccccc2)n1	AHR act 67.8
COc1ccc(CC(NC(C)=O)C(=O)NC2CCN(S(=O)(=O)c3ccc(NC(C)=O)cc3)CC2)cc1 (configuration not stated)	none
CC(C)(C)CC(=O)Nc1ccc(S(=O)(=O)N2CCCC2)cc1	none
CN1C(=O)Cc2cc(S(=O)(=O)NCCc3ccc(Cl)cc3)ccc21	none
N/C(=N\OC(=O)c1ccco1)c1ccccc1	HSF-1 act 55
O=C(Nc1ccc2c(c1)CCC2)c1cccs1	HSF-1 act 55
O=C1Nc2c(ccc(Cl)c2Cl)C(=O)C1(F)c1ccccc1 (configuration not stated)	AHR act 92
COC(=O)c1cccc(NC(=O)CN(c2ccc3c(c2)OCO3)S(C)(=O)=O)c1C	none
CCNc1ccc(C(=O)OCC)cc1NC(=O)c1cccc(N(C)C)c1	none
Cc1cc(SCC(=O)c2cc3ccccc3o2)nc2ccccc12	AHR act 52
COc1ccc(OCCCn2cc(/C=C3/C(=N)N4C=C(C)SC4=NC3=O)c3ccccc32)cc1	none
CCOC(=O)c1cn(CC)c2ccc(S(=O)(=O)N3CC(C)CC(C)C3)cc2c1=O (configuration not stated)	none (no result: HSF1 inhib, HSF-1 act)
O=C(CCCn1c(=S)[nH]c2ccsc2c1=O)Nc1ccc2c(c1)OCCO2	none
OCc1c(OCc2cccc(F)c2)ccc2ccccc12	HSF-1 act 62
Cc1ccc(C)n1-c1nc(=S)[nH][nH]1	none
N=c1c(C(=O)NC2CCCCC2)cc2c(=O)n3ccccc3nc2n1Cc1ccco1	none
Cc1nc(NC(=O)/C=C/c2ccco2)sc1C	none
CN(C)S(=O)(=O)c1cccc(NC(=S)Nc2cc(Cl)cc(Cl)c2)c1	none
Cc1ccc(Nc2nc(N)nc(CSc3nccn3C)n2)c(C)c1	AHR act 48
O=C(Nc1nccs1)c1ccc(-c2ccccc2Cl)o1	AHR act 54, HSF-1 act 61
CCc1nnc(NC(=O)c2ccc3ccccc3n2)s1	none
Cn1c(=O)c(-c2ccccc2N)nc2ccccc21	none
COc1ccc(CNCc2ccc(F)cc2)c(OC)c1	none
CCOc1ccc(-c2nnc3ccc(SCC(=O)N4CCCCC4)nn23)cc1	none
CC1=NNC(=O)/C1=C\c1cn(-c2ccccc2)nc1-c1cccs1	none
CCc1ccc(NC(=S)NNC(=O)c2ccccc2OC(F)F)cc1	AHR act 49.2 (no result: GAA850 FXN act)
CCOc1ccc2nc(NC(=O)CSc3cn[nH]n3)sc2c1	HSF-1 act 55
O=C(N1CCCCCC1)N1CCN(S(=O)(=O)c2ccccc2)CC1	none
O=C(O)Cn1nc(-c2ccccc2)cc1-c1ccccc1	none
c1ccc(-c2cc(-c3ccccc3)on2)cc1	none
CN(C(=O)CSc1nnc(-c2ccccc2)c(-c2ccccc2)n1)C1CCS(=O)(=O)C1 (configuration not stated)	none
Cc1cc(N)n2nc(C)c(-c3ccccc3)c2n1	none
COc1ccc(NC(=O)Cc2ccc(C)cc2)c([N+](=O)[O-])c1	none
Cc1cc(/C=C2\SC(=S)N(Cc3ccco3)C2=O)c(C)n1-c1ccccc1	HSF1 inhib -66
O=C(CN1CCN(c2ccccn2)CC1)Nc1ccccc1	none
CC(C)C[C@H](NC(=O)c1nc[nH]c1C(=O)NCC(=O)OCc1ccccc1)C(=O)OCc1ccccc1	none
CC1Cc2ccccc2N1C(=O)/C=C/c1cccc(F)c1 (configuration not stated)	HSF-1 act 70
O=C(c1ccc(S(=O)(=O)N2CCCC2)cc1)N1CCN(S(=O)(=O)c2cccc(F)c2)CC1	none (no result: AHR act)
COc1ccc(NC(=O)c2ccc3c(=O)n(-c4ccc(OC)cc4OC)c(=S)[nH]c3c2)c(OC)c1	none
CC(/C=C/c1ccccc1)=N/O	none
CCOc1ccc(NCc2cccn2-c2nnc(N3CCC(C(=O)NCCCN4CCCCC4)CC3)s2)cc1	HSF1 inhib -57
CCSc1nnc(NC(=O)c2ccc3ccccc3n2)s1	AHR act 64
CSc1ccc(-c2nnn(Cc3ccccn3)n2)cc1	HSF-1 act 77
